The source of these data is PMC4336329 (PLoS ONE, 2015).

Out of some 310,000 compounds screened, about 14,000 (4.5%) showed an effect of 50% or more. Effects have a minus sign here. This is one part of a sample in which strong results are shown more often than they occur.
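Also: peak tail current of the secondary pulse compared with the same well before compound.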

human ether-à-go-go-related gene (hERG) potassium channel, sequence (Q12809 whole entry, looked up): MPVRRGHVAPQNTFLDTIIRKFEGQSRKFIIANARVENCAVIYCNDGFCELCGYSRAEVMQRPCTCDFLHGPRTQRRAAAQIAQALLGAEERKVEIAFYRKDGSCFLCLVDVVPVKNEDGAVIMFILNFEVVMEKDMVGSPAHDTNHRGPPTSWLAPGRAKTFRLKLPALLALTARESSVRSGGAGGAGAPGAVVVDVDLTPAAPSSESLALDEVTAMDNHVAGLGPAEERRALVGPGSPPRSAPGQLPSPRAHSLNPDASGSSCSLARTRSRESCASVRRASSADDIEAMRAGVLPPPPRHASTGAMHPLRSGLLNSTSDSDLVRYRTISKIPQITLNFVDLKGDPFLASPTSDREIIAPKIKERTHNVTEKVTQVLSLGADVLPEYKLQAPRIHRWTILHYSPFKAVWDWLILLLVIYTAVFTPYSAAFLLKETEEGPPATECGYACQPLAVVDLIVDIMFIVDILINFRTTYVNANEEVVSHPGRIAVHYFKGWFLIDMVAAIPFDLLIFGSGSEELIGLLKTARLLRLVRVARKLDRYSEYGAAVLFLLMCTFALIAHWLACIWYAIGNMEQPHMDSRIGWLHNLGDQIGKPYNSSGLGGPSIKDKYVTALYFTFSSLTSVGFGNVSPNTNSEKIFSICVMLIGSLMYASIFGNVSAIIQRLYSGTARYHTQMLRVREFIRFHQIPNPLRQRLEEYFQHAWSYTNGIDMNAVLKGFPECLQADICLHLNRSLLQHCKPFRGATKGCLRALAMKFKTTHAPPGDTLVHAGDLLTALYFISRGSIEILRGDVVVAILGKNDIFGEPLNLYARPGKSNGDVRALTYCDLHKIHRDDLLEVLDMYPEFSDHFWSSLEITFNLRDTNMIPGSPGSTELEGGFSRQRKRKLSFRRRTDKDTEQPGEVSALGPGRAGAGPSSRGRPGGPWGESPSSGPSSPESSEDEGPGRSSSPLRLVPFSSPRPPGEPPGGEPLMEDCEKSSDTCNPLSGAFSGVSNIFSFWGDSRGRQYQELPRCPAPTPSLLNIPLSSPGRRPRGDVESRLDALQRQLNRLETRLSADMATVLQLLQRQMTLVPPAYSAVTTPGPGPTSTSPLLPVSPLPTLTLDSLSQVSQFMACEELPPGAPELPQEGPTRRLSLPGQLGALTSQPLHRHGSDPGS

The experiment has as its target human ether-à-go-go-related gene (hERG) potassium channel (human, UniProt Q12809). The experiment is described as follows: primary screen, population patch clamp on CHO cells stably expressing hERG; higher = less effect of the substance.
Regarding `Cc1cc2cc(C(c3nnnn3C3CCCC3)N(Cc3cccnc3)Cc3ccco3)c(=O)[nH]c2cc1C` (stereo not drawn), the “hERG current change (%, negative = inhibition) at 10uM” value amounted to -24.3%.
For `Nc1cc(-c2ccccc2)ccc1O` the value was 22.5%; for `O=S(=O)(c1ccc(OCC(O)CN2CCC(Cc3ccccc3)CC2)cc1)N1CCOCC1` (stereo not drawn), -44.4%; for `CCOc1ccc(Nc2nc3c(c(=O)[nH]2)CCCC3)cc1`, -3.98%.
For `COc1ccc2c(c1)Sc1ccccc1N2CCN(C)C.O=C(O)C(=O)O` the value was -21.3%; for `CCc1sc(C(=O)N2CCN(CC(=O)Nc3cccc(F)c3)CC2)cc1C`, -65%.
Then `CCOc1ccccc1C(=O)NCCCCNC(=O)c1ccccc1OCC`, with -31.4%; and `CN1CCN(C(=O)/C=C/c2ccc(Cl)cc2)CC1`, with -44.8%; and `O=C(COc1ccccc1F)NNC(=O)c1ccc(N2CCCCC2)c([N+](=O)[O-])c1`, with -36%.
As for `COc1ccccc1N1CCN(C(=O)C2CCCN(S(=O)(=O)c3ccc(C)cc3)C2)CC1` (stereo not drawn), the “hERG current change (%, negative = inhibition) at 10uM” value is on record as -38.3%.
`Cc1nc2cc(NCc3ccccc3O)ccc2n1Cc1ccccc1`: the “hERG current change (%, negative = inhibition) at 10uM” value is recorded as 13.8%.
In the case of `COc1ccc(C(=O)N2CCC(C(=O)Nc3ccc4c(c3)OCCO4)CC2)cc1`, the “hERG current change (%, negative = inhibition) at 10uM” value is -44.2%.
Then `Cc1ccc(C(=O)c2ccc(N3CCOCC3)c(F)c2)cc1`, with -22%; and `CCOC(=O)c1oc2ccccc2c1CN1CCN(c2ccccc2)CC1.Cl`, with -26.6%; and `COc1cc(Cl)c(C)cc1NC(=O)COC(=O)c1cc(SC)ccc1Cl`, with 8.99%.
With `COc1ccc(C2NS(=O)(=O)OCC2C)cc1` (stereo not drawn), the “hERG current change (%, negative = inhibition) at 10uM” value was 16.4%.
Then `Cc1ccc(S(=O)(=O)N2CCN(C(=O)c3ccccc3Cc3ccccc3)CC2)c(C)c1`, with 4.42%; and `O=C(C1=C[C@H](c2ccc(Br)cc2)C[C@H](OCCCCO)O1)N1CCN(Cc2ccccc2)CC1`, with -80.8%.
Then `COC1=CC=C2[C@H]3Cc4ccc(OC)c5c4[C@@]2(CCN3C)[C@H]1O5.Cl`, with 10.3%; and `CCc1cc2c(N3CCN(C(=O)c4ccco4)CC3)ncnc2s1`, with -77.7%; and `Cc1ccc(S(=O)(=O)N(CC(O)CN2CCOCC2)c2cc(Cl)ccc2Cl)cc1.Cl` (stereo not drawn), with -31.9%.
As for `O=C(Nc1ccc(Nc2ccccc2)cc1)c1c(F)c(F)c(F)c(F)c1F`, the “hERG current change (%, negative = inhibition) at 10uM” value came to 22.9%.
Regarding `N#CC1=C2SCN(Cc3ccccc3)CN2C(=O)CC1c1cccs1` (stereo not drawn), the “hERG current change (%, negative = inhibition) at 10uM” value is listed as 6.44%.
For `Cc1noc(/C=C/N(C)C)c1S(=O)(=O)N1CCCC(C(=O)NC2CCCCC2C)C1` (stereo not drawn) the value was -25.5%; for `N#Cc1ccc(S(=O)(=O)N2CCN(Cc3cccs3)CC2)cc1`, -61.2%; for `CCOC(=O)C1=C(c2ccccc2)O/C(=C(/C(=O)OC)C(F)(F)F)S1`, -3.45%.
Then `COc1ccc(F)cc1S(=O)(=O)NCC(c1ccco1)N1CCc2ccccc2C1` (stereo not drawn), with -30.4%; and `COc1cccc(N2CCN(CC(=O)NCc3cccs3)CC2)c1`, with -3.18%.
`C/C(CC(=O)NCc1ccco1)=N\NC(=O)COc1ccc(Cl)cc1Cl`: the “hERG current change (%, negative = inhibition) at 10uM” value is -65.6%.
For `Oc1nc(Nc2ccc(Cl)cc2Cl)sc1/C=C1\C=Nc2ccccc21` the value was 9.08%; for `Cc1ccc(SCC(=O)OCC(=O)NC2CCCCCCC2)cc1`, -4.33%; for `CSc1ccc(C(=O)N2CCC(CCC(=O)NC3CC3)CC2)cc1`, -30.8%.
Then `Cc1ccc(NC(=O)COC(=O)CCc2c[nH]c3ccccc23)cc1[N+](=O)[O-]`, with 10.4%; and `COc1cccc(-c2nn(C)c3sc(C(=O)NCCCN(C)Cc4ccccc4)cc23)c1`, with -52.2%; and `CCOC(=O)N1CCN(C(=O)C2CCCN(Cc3nc(-c4ccc(Cl)cc4)oc3C)C2)CC1` (stereo not drawn), with -70.9%.
For `COc1ccc(NC(=O)c2cc3c(s2)CCC(C)C3)cc1S(=O)(=O)N1CCOCC1` (stereo not drawn) the value was -19.1%; for `O=C(c1ccc2ccccc2c1)N1CCN(Cc2ccccc2)CC1`, -24.4%.
Consider `Cc1ccc2cccc(Oc3ncnc4sc(C)c(C)c34)c2n1`, for which the “hERG current change (%, negative = inhibition) at 10uM” value is reported as 15.3%.
For `CN(CC(=O)Nc1ccc(Cl)c(C(F)(F)F)c1)C(=O)Cc1n[nH]c(=O)c2ccccc12` the value was -16.2%.
Then `COc1ccccc1CCNC(=O)C(=O)NCC1OCCN1S(=O)(=O)c1ccc(Br)cc1` (stereo not drawn), with -25.6%.
Then `Cc1cccc(N2C(=O)c3cccc(Oc4ccc(Cl)cc4)c3C2=O)c1`, with 4.76%; and `O=C1CC(N2CCN(c3ccccn3)CC2)C(=O)N1c1ccc(Cl)cc1` (stereo not drawn), with 4.46%.
With `Cc1cc(C)c(OCC(=O)Nc2cccc(O)c2)cc1C`, the “hERG current change (%, negative = inhibition) at 10uM” value is 10.9%.
Regarding `CCCCN(C)CCNC(=O)CSCc1ccc(C)cc1.O=C(O)C(=O)O`, the “hERG current change (%, negative = inhibition) at 10uM” value is on record as -37.5%.
In the case of `CCN1CCN(Cc2cc(Br)ccc2O)CC1`, the “hERG current change (%, negative = inhibition) at 10uM” value is given as -22.7%.
As to `CC(=O)Nc1ccc(N(C(=O)Cc2c[nH]c3ccccc23)C(C(=O)NC2CCCCC2)c2ccco2)cc1` (stereo not drawn), the “hERG current change (%, negative = inhibition) at 10uM” value is listed as -13.1%.
For `Cc1ccc(S(=O)(=O)n2[nH]c(=O)cc2NC(=O)c2cccs2)cc1` the value was -0.667%.
For `Cc1c(Cl)cccc1NC(=S)NCc1ccccc1` the value was 16.5%; for `Cc1oc(-c2cccc(Cl)c2)nc1CS(=O)(=O)CC(=O)NCCN1CCCC1`, -0.675%.
Then `Fc1ccccc1CSc1ncnc2sc3c(c12)CCCC3`, with 2.75%.
As for `Cc1cc(OCc2cc(C(=O)N(C)CC3CCOCC3)no2)cc(C)c1Cl`, the “hERG current change (%, negative = inhibition) at 10uM” value is -69%.
For `CNCC(=O)Nc1ccc(OC(F)(F)F)cc1.Cl` the value was -3.92%.
Then `Cc1ccc(C)c(S(=O)(=O)N2CCN(C(=O)C3CCN(C(=O)c4ccc(F)cc4)CC3)CC2)c1`, with -30.6%; and `CC(C)OC(=O)c1sc2nc(-c3ccccc3)ccc2c1N`, with 16.7%.
For `O=C(C1=NN[C@@H]2C(=O)N(Cc3ccccc3)C(=O)[C@H]12)c1ccc(F)cc1` the value was 7.44%; for `CCCCCCCNC1=CC(=O)CC(c2ccco2)C1` (stereo not drawn), -76.9%.
Consider `Br.CCOc1ccccc1OCC(=O)NN1Cc2ccccc2C1=N`, for which the “hERG current change (%, negative = inhibition) at 10uM” value was -73.5%.
For `O=C(CN1CCOCC1)N1CCN(c2ccc([N+](=O)[O-])cc2)CC1` the value was -71.6%.
Then `CC(=O)O.Cc1nc2nc(CSc3nnc(C)s3)cc(=O)n2[nH]1`, with 13.9%; and `Fc1ccc(NC(=S)N/N=C/c2cccc(Br)c2)c(F)c1`, with 3.9%.
For `COc1ccccc1C(=O)COC(=O)CNC(=O)c1ccc(Br)o1` the value was -50.7%; for `Cc1ccnc(NC(=O)CC(c2ccccc2)c2ccccc2)n1`, 30.5%; for `COc1ccc(CN2CCC(CO)(Cc3cccc(C(F)(F)F)c3)CC2)cc1Cn1cccn1`, -75.7%.
For `CN(C)C(=S)Nc1ccc2ccccc2c1`, the “hERG current change (%, negative = inhibition) at 10uM” value was 11.2%.
For `Cc1ccc(C(=O)NC(=S)Nc2ccc(N3CCOCC3)cc2)cc1C` the value was -7.53%; for `O=C(COC(=O)c1cccnc1Cl)Nc1ccc2c(c1)OCO2`, 2.28%.
Take `NC(=O)C1CCN(CC(=O)NC(=O)NC2CCCC2)CC1`: the “hERG current change (%, negative = inhibition) at 10uM” value came to 9.34%.
Consider `O=C(CN1CCN(c2ccc(Cl)cc2)CC1)Nc1ccc(F)cc1`, for which the “hERG current change (%, negative = inhibition) at 10uM” value is -60.9%.
As for `Cc1nonc1NC(=O)CSc1nc(CCC2CCCC2)nc2ccccc12`, the “hERG current change (%, negative = inhibition) at 10uM” value came to 3.64%.
With `CCOC(=O)C1=C(CC)Nc2ccccc2N=C1NC(=O)Nc1ccccc1OC`, the “hERG current change (%, negative = inhibition) at 10uM” value is given as 13.8%.
For `COC(CNC(=O)C1CCCN1C(=O)OCc1ccccc1)OC` (stereo not drawn) the value was 5.41%; for `COc1ccc(CN2CCCC(C(=O)c3cccc(Cl)c3)C2)cc1` (stereo not drawn), -57.4%.
For `O=C(CO/N=C/c1ccc(OC(F)F)cc1)NCc1ccc(F)cc1` the value was -79.2%.
Then `COc1ccc(OC)c(CN2CCN(CCc3ccccc3)C(CCO)C2)c1` (stereo not drawn), with -60.6%; and `CN(CCc1cnn(C)c1)Cc1cn(C)nc1-c1ccc2c(c1)OCCO2`, with 5.94%; and `CCOC(=O)Cn1cc(C#N)c(=O)[nH]c1=O`, with -17.8%.
For the molecule `CCOC(=O)CN(C(=O)Cn1nnc(-c2ccc(C)cc2)n1)C(CC)C(=O)NC1CCCC1` (stereo not drawn), the “hERG current change (%, negative = inhibition) at 10uM” value is -8.67%.
Turning to `Cc1ccc(-n2nc3c(N4CCC(C(=O)N5CCCCCC5)CC4)nnc(C)c3c2C)cc1`, the “hERG current change (%, negative = inhibition) at 10uM” value was -68.7%.
Consider `O=C(Nc1nc2ccccc2n1CCN1CCCCC1)c1ccc(Cl)cc1`, for which the “hERG current change (%, negative = inhibition) at 10uM” value was -13.2%.
Then `O=S(=O)(c1cccc(-c2nnc(-c3cccnc3)o2)c1)N1CCCCC1`, with -25%; and `CC1=CC(C)(C)Nc2ccc(OC(=O)CN3C(=O)c4ccccc4C3=O)cc21`, with 15%.
Take `CCc1ccc(OCCCC(=O)NCc2ccco2)cc1`: the “hERG current change (%, negative = inhibition) at 10uM” value is 1.95%.
Then `Cc1sc2nc(C(C)C)nc(SCC(=O)NCc3ccco3)c2c1C`, with 2.82%; and `Cc1oc2c(Cl)c(Cl)c(O)c(CN(C)C)c2c1C(=O)c1ccc(Cl)cc1`, with -1.39%.
